# Rows were chosen to be rich in hits. Some 17% of all compounds tested hit in one or more screens of this group.
# DT40 TDP1 no CPT: qHTS for Inhibitors of human tyrosyl-DNA phosphodiesterase 1 (TDP1): qHTS in cells in absence of CPT | actives 15% (n = 420,000) | DT40 Tdp1-/- hTDP1 cells, no CPT, ATP luminescence, 48 h | AID 686978, 2013 | Potency, µM (titrated, usually from 46.2 µM), without a hit: top-dose activity change, negative = growth inhibition, usual class: inhibitors; also: % is scaled to controls: 0 for no effect and ±100 for the full control effect; nearly all actives have a fitted effect of over 55% in size
#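 Cells were dispensed at 400 per well, compounds added by pin tool, plates incubated ≥48 hr at 37 °C, then CellTiter-Glo added for 30 min at room temperature before luminescence reading. Line: DT40 Tdp1-/- complemented with hTDP1; camptothecin omitted.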
# DT40 TDP1 CPT: qHTS for Inhibitors of human tyrosyl-DNA phosphodiesterase 1 (TDP1): qHTS in cells in presence of CPT; chicken DT40 Tdp1-/-;hTDP1 cells + 20 nM CPT, ATP luminescence, 48 h; Potency, µM (titrated, usually from 46.2 µM), without a hit: at the highest dose activity change, negative = growth inhibition, usual class: inhibitors; actives 12% (n = 420,000); also: % is scaled to controls: 0 for no effect and ±100 for the full control effect; nearly all actives have a fitted effect of over 55% in size
#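 Chicken DT40 Tdp1-/- cells complemented with human TDP1, 400 cells/well, exposed to compounds plus 20 nM camptothecin for at least 48 h at 37 C; viability read as ATP content by CellTiter-Glo luminescence.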
# TGFb inhibitor: qHTS for Inhibitors of TGF-b; AID 588855, 2011; Potency, µM (highest dose often 46.1 µM), for inactives: at the highest dose activity, negative = inhibition, usual class: inhibitors; HepG2 CAGA-GFP TGF-b/SMAD3 reporter, GFP fluorescence, 18 h; TGF-beta stimulated, 500 pg/mL final; actives 1.2% (n = 410,000); also: % is scaled to controls: 0 for no effect and ±100 for the full control effect; nearly all actives have a fitted effect of over 65% in size
#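 Per well, imaged GFP fluorescence of HEPG2 CAGA-GFP cells gives the signal; cells get compound, then TGF-beta (500 pg/mL final), 18 h at 37 degrees C; %Activity versus -TGF-beta and +DMSO controls.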
# HT1080-NT tox: qHTS for induction of synthetic lethality in tumor cells producing 2HG: qHTS for the HT-1080-NT fibrosarcoma cell line; Potency, µM (doses to about 46.1 µM), inactives show at the highest dose activity, negative = less viability, actives largely listed as cytotoxic; HT-1080-NT fibrosarcoma viability, CellTiter-Glo ATP luminescence, 48 h; actives 1.6% (n = 360,000); AID 686970, 2013;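 also: NT is the 2HG producing partner of a matched IDH1 knockdown line; 0% = DMSO-treated cells and -100% = media-only wells without cells; nearly all actives have a fitted effect of over 55% in size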
#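 Compounds were tested in concentration-response format on HT-1080-NT cells for 48 hours at 37 degrees C. Cell viability came from CellTiter-Glo luminescence; curves were classified by r2, response magnitude and activity.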
# HT1080 IDH1KD tx: qHTS for induction of synthetic lethality in tumor cells producing 2HG: qHTS for the HT-1080-IDH1KD cell line. Potency, µM (highest dose often 46.1 µM), for the others: at the highest dose activity, negative = toxicity, usual class: cytotoxic. actives 2% (n = 360,000). HT-1080 IDH1 knockdown viability, ATP luminescence, 48 h;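 also: 0% = DMSO wells and -100% = cell-free medium wells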
#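 Using the IDH1-knockdown HT-1080 line run in the same batch and compound series as the NT line, viability after 48 h at 37 °C was determined by CellTiter-Glo luminescence and expressed as % activity.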
# HepG2 viability: qHTS for Inhibitors of TGF-b: Cytotox Counterscreen. HepG2 CAGA-GFP viability, ATP luminescence, 18 h. Potency, µM (top dose mostly 46.1 µM), for the others: at the top dose activity change, negative = cytotoxicity, usual class: cytotoxic. actives 0.76% (n = 410,000). AID 588856, 2011
#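 CellTiter-Glo luminescence gave cytotoxicity after 18 hours at 37 degrees C. The cells were HepG2 CAGA-GFP in 1% FBS DMEM, stimulated with 500 pg/mL TGF-beta after compound addition. %Activity was normalised to no-cell wells (complete cell-killing) and DMSO (no toxicity), and curves were fitted and classified.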
# Active calls of the source: *; ? = inconclusive; nt = no result given. Calls follow the shape of the dose curve; as a rule, active = well fitted curve in the direction sought with a large enough effect; inconclusive = small, poorly fitted or top-dose-only effect, or another doubt; inactive = no such curve, though single readings can be large; an effect the other way counts as inactive or inconclusive. Potency is read from the fitted curve at half-maximal effect.
SMILES,DT40 TDP1 no CPT,DT40 TDP1 CPT,TGFb inhibitor,HT1080-NT tox,HT1080 IDH1KD tx,HepG2 viability
CCOCCn1c(N2CCCC2)nc2c1c(=O)n(C)c(=O)n2C,?,?,3.2%,-3.2%,-0.7%,-0.9%
COc1ccc(N(CC(=O)N2CCN(c3ccc(F)cc3)CC2)S(=O)(=O)c2c(C)noc2C)cc1,?,25.9µM*,4.1%,-3.8%,4.1%,0.9%
CC(=O)c1ccsc1-c1c(C)cc2oc(=O)cc(-c3ccccc3)c2c1C,?,?,?,-7.1%,-11.0%,-17.0%
O=C(CN(c1cccc(C(F)(F)F)c1)S(=O)(=O)c1ccc(Cl)c([N+](=O)[O-])c1)NCc1ccc(F)cc1,16.4µM*,16.4µM*,?,?,?,-47.2%
O=C(N/N=C/c1cccs1)c1cncc(Br)c1,-5.0%,5.3%,-13.2%,-8.7%,-13.0%,1.1%
COc1ccc2nc(C)cc(NCc3cccc(C(F)(F)F)c3)c2c1,13µM*,14.6µM*,?,23.1µM*,16.4µM*,22.4µM*
CC1(C)CC(=O)C(C=NCCN2CCOCC2)=C(O)C1,-25.5%,-24.3%,-17.3%,-6.0%,-0.3%,-41.8%
COCCNc1nc(-c2ccccc2F)c2sc(-c3ccccc3)cc2n1,?,18.4µM*,-2.7%,?,?,-16.3%
COc1ccc(N(CC(=O)N2CCN(c3cccc(Cl)c3)CC2)S(=O)(=O)c2c(C)noc2C)cc1,18.4µM*,16.4µM*,-18.5%,-0.3%,-8.5%,-2.4%
CCOC(=O)/C=C(\C)Sc1cc(O)c2ccccc2c1O,1.16µM*,0.92µM*,3.16µM*,23.1µM*,23.1µM*,5.62µM*
CN1C(=O)C(CC(=O)Nc2ccc(F)cc2)N(Cc2ccco2)C1=S (stereo not drawn),-13.6%,8.4%,-16.1%,-4.7%,22.0%,2.0%
COc1ccc(-c2cc(NC=O)c3ncc(-c4ccc(C(C)=O)cc4)n3c2)cn1,7.31µM*,5.17µM*,-18.1%,?,?,-31.4%
O=c1cnc2cncnc2n1Cc1ccccc1Cl,1.3µM*,2.31µM*,nt,nt,nt,nt
C/C(=N\NC(=O)c1c(C)nc2ccccn12)c1ccc(O)cc1O,3.66µM*,3.66µM*,3.4%,?,?,-14.1%
CNCc1ccccc1Sc1cccc2ccccc12,23.1µM*,23.1µM*,?,-14.3%,-26.2%,-43.6%
O=C(Nc1ccncc1)Nc1cccc(C(F)(F)F)c1,14.6µM*,?,-14.1%,7.3%,-8.8%,-23.1%
NC(=NCc1ccc(Cl)cc1Cl)NC(=O)c1nc(Cl)c(N)nc1N,4.41µM*,6.23µM*,nt,nt,nt,nt
O=C(CC1Sc2ccccc2NC1=O)NNc1ccc(F)cc1 (stereo not drawn),-7.6%,-15.6%,-5.7%,?,7.31µM*,2.4%
CSc1ncc(Cl)c(C(=O)N(Cc2ccccc2Cl)C2CCS(=O)(=O)C2)n1 (stereo not drawn),-11.2%,-3.6%,0.1%,nt,nt,-0.4%
